The values below come from publication PMC8384837, “Expanding the binding specificity for RNA recognition by a PUF domain”.

Test in all cases: yeast three-hybrid, YBZ-1, SC-Leu-His + 0.5 mM 3-AT, 4 days
Conditions in all cases: tags: N-Gal4 AD-HA kept; label: inside an RPR1-promoter hybrid RNA with tandem MS2 sites; ssRNA

The target of test [1] is PUM1 PUF domain R5-KTN (Homo sapiens, UniProt Q14671 828-1176, C1007K;R1008T;Q1011N). An outline of the steps:
(§1)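 The interaction score is the log change in how often each variant appears, from input to selection. Frequencies came from PCR-amplified, Illumina-sequenced repeat regions of Pumilio-1 PUF domain libraries grown in strain YBZ-1 (LexA–MS2 coat fusion, HIS3 reporter) alongside matching RNA elements. Input plates were SC-Leu and selection plates were SC-Leu-His + 0.5 mM 3-AT, each for four days, and the log2 calculation used a pseudocount of 1 where a variant was absent.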

Test [2] deals with PUM1 PUF domain R7-IMG (Homo sapiens, UniProt Q14671 828-1176, S1079I;N1080M;E1083G). An outline of the steps:
as §1

Test [3] addresses PUM1 PUF domain R4-HNS (Homo sapiens, UniProt Q14671 828-1176, N971H;H972N;Q975S). An outline of the steps:
as §1

In test [4] the target is PUM1 PUF domain R3-VRI (Homo sapiens, UniProt Q14671 828-1176, C935V;Q939I). The essentials: as §1
Test [5] addresses PUM1 PUF domain R4-RLF (Homo sapiens, UniProt Q14671 828-1176, N971R;H972L;Q975F). An outline of the steps:
as §1

Test [6] deals with PUM1 PUF domain R3-LWS (Homo sapiens, UniProt Q14671 828-1176, C935L;R936W;Q939S). The essentials:
as §1

The target of test [7] is PUM1 PUF domain R4-GFW (Homo sapiens, UniProt Q14671 828-1176, N971G;H972F;Q975W). An outline of the steps: as §1
Test [8] addresses PUM1 PUF domain R4-SPM (Homo sapiens, UniProt Q14671 828-1176, N971S;H972P;Q975M). An outline of the steps:
as §1

Test [9] concerns the target PUM1 PUF domain R5-QLS (Homo sapiens, UniProt Q14671 828-1176, C1007Q;R1008L;Q1011S). The essentials:
as §1

In test [10] the target is PUM1 PUF domain R4-RMT (Homo sapiens, UniProt Q14671 828-1176, N971R;H972M;Q975T). An outline of the steps: as §1
Test [11] concerns the target T1, PUM1 PUF domain R6-RWC (Homo sapiens, UniProt Q14671 828-1176, N1043R;Y1044W;Q1047C).
T1 sequence: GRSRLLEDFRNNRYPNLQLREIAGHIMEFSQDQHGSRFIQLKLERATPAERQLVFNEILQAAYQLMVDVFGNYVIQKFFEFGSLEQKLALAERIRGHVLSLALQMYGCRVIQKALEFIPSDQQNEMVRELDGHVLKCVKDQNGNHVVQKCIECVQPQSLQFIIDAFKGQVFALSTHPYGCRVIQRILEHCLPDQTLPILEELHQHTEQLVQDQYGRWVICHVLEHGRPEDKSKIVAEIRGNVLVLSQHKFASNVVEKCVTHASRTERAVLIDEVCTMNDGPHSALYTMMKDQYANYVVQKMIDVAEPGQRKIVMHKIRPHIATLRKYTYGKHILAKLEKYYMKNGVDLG
An outline of the steps: as §1

For test [12], the target named is PUM1 PUF domain R1-RCL (Homo sapiens, UniProt Q14671 828-1176, S863R;R864C;Q867L). An outline of the steps:
as §1

Test [13] deals with PUM1 PUF domain R1-LRR (Homo sapiens, UniProt Q14671 828-1176, S863L;Q867R). An outline of the steps:
as §1

Test [14] concerns the target PUM1 PUF domain R1-SVR (Homo sapiens, UniProt Q14671 828-1176, R864V;Q867R). The essentials: as §1
Test [15] concerns the target PUM1 PUF domain R2-LWF (Homo sapiens, UniProt Q14671 828-1176, N899L;Y900W;Q903F). The essentials:
as §1

In test [16] the target is PUM1 PUF domain R5-NLL (Homo sapiens, UniProt Q14671 828-1176, C1007N;R1008L;Q1011L). An outline of the steps:
as §1

The target in test [17] is PUM1 PUF domain R5-NKR (Homo sapiens, UniProt Q14671 828-1176, C1007N;R1008K;Q1011R). The essentials:
as §1

Sequence of PUM1 PUF domain R7-IMG (Q14671 828-1176 S1079I/N1080M/E1083G): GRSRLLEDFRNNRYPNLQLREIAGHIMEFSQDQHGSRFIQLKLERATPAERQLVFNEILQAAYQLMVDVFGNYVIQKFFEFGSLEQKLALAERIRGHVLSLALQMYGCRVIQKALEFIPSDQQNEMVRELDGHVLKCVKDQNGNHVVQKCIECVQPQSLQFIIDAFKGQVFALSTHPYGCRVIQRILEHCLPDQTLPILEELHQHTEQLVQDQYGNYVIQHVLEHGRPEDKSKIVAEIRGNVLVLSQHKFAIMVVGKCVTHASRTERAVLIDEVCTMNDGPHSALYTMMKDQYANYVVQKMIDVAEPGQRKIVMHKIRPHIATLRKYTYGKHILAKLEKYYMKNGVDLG
Sequence of PUM1 PUF domain R5-NLL (Q14671 828-1176 C1007N/R1008L/Q1011L): as the sequence (Q14671 828-1176 S1079I/N1080M/E1083G) above, with C180N, R181L, Q184L, I252S, M253N, G256E counted along it
Sequence of PUM1 PUF domain R5-KTN (Q14671 828-1176 C1007K/R1008T/Q1011N): as the sequence (Q14671 828-1176 S1079I/N1080M/E1083G) above, with C180K, R181T, Q184N, I252S, M253N, G256E counted along it
Sequence of PUM1 PUF domain R5-NKR (Q14671 828-1176 C1007N/R1008K/Q1011R): as the sequence (Q14671 828-1176 S1079I/N1080M/E1083G) above, with C180N, R181K, Q184R, I252S, M253N, G256E counted along it

For the sequence “GGCUAGAACUAGUGGAUCCCCCGGCGCCCGGCGGCUCGAGCCCGGGUAAGUGUCAAUAGUCUGCAUGCCGCCGGGCGCCAUGCCUGCAGGUCGACUCUAGAAAACAUG”, the binding signal in test [1] was 3.79 log2 enrichment (interaction score).

On to “GGCUAGAACUAGUGGAUCCCCCGGCGCCCGGCGGCUCGAGCCCGGGUAAGUUUAAAUAGUCUGCAUGCCGCCGGGCGCCAUGCCUGCAGGUCGACUCUAGAAAACAUG”, for which the binding signal in test [2] was 3.68 log2 enrichment (interaction score).

As for “GGCUAGAACUAGUGGAUCCCCCGGCGCCCGGCGGCUCGAGCCCGGGUAAGUGUAAAUAGUCUGCAUGCCGCCGGGCGCCAUGCCUGCAGGUCGACUCUAGAAAACAUG”, the binding signal is 1.42 log2 enrichment (interaction score) in [3]; 4.31 log2 enrichment (interaction score) in [4]; 4.74 log2 enrichment (interaction score) in test [5]; 4.31 log2 enrichment (interaction score) in [6]; 4.78 log2 enrichment (interaction score) in test [7]; 3.49 log2 enrichment (interaction score) in [8]. In addition, the binding signal in [9] was 0.83 log2 enrichment (interaction score); in test [10] it was 3.47 log2 enrichment (interaction score); in test [11], 4.89 log2 enrichment (interaction score).

For the sequence “GGCUAGAACUAGUGGAUCCCCCGGCGCCCGGCGGCUCGAGCCCGGGUAAGUGUGAAUAGUCUGCAUGCCGCCGGGCGCCAUGCCUGCAGGUCGACUCUAGAAAACAUG”, the binding signal in test [9] is 2.16 log2 enrichment (interaction score).

Consider “GGCUAGAACUAGUGGAUCCCCCGGCGCCCGGCGGCUCGAGCCCGGGUAAGUGUAAGUAGUCUGCAUGCCGCCGGGCGCCAUGCCUGCAGGUCGACUCUAGAAAACAUG”, for which, in [6], the binding signal is 6.62 log2 enrichment (interaction score).

For the sequence “GGCUAGAACUAGUGGAUCCCCCGGCGCCCGGCGGCUCGAGCCCGGGUAAGUGUAAAUCGUCUGCAUGCCGCCGGGCGCCAUGCCUGCAGGUCGACUCUAGAAAACAUG”, the binding signal in test [12] was 3.05 log2 enrichment (interaction score); in [13] it was 2.97 log2 enrichment (interaction score); in [14], 3.35 log2 enrichment (interaction score).

For “GGCUAGAACUAGUGGAUCCCCCGGCGCCCGGCGGCUCGAGCCCGGGUAAGUGUAAACAGUCUGCAUGCCGCCGGGCGCCAUGCCUGCAGGUCGACUCUAGAAAACAUG”, the binding signal in test [15] is 1.17 log2 enrichment (interaction score).

Turning to “GGCUAGAACUAGUGGAUCCCCCGGCGCCCGGCGGCUCGAGCCCGGGUAAGUGUUAAUAGUCUGCAUGCCGCCGGGCGCCAUGCCUGCAGGUCGACUCUAGAAAACAUG”, the values for the binding signal in test [16] and in test [17] were 2.94 log2 enrichment (interaction score) and 5.24 log2 enrichment (interaction score), respectively.
